Measurements from PubChem BioAssay (NCATS).
Inconclusive results are not listed. Activity calls are given as the source filed them. The call rests on the fitted dose curve; in most records, active means well fitted inhibition curve with a large enough effect; inconclusive means small, poorly fitted or top-dose-only effect; inactive means flat fitted curve, though single readings scatter. Where a SMILES comes first, the peptide text is derived from it. Bridges are numbered along the chain shown (N, C = ends). [ ]: non-standard residue; d: D form. hArg = N=C(N)NCCCC[C@H](N)C(=O)O; Mpa = O=C(O)CCS

Experiments:
Assay in all cases: qHTS profiling for inhibitors of Plasmodium falciparum proliferation (AID 504749); further: nearly all actives have a fitted effect of over 60% in size
Details in all cases: P. falciparum in erythrocytes, SYBR Green DNA, 72 h; series mostly up to 28.7 µM
ICS = system: ICS
Summary of the method: (§1)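 Fluorescence of SYBR Green-bound parasite DNA, read at 485/535 nm, served as the growth measure. Infected erythrocytes were cultured with compound 72 h; artemisinin (0.29 uM) and DMSO wells defined the normalization range.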

JCK = system: JCK
Summary of the method: as §1

N140 = system: N140
Summary of the method: as §1

P93_24 = system: P93_24
Summary of the method: as §1

P94_40 = system: P94_40
Summary of the method: as §1

PAD = system: PAD
Summary of the method: as §1

PC15 = system: PC15
Summary of the method: as §1

PC26 = system: PC26
Summary of the method: as §1

PC49 = system: PC49
Summary of the method: as §1

SC27B = system: SC27B
Summary of the method: as §1

Measured: Potency

CC1CCN(CCCC(=O)c2ccc(F)cc2)CC1
inactive: ICS | JCK | N140 | P93_24 | P94_40 | PAD | PC15 | PC26 | PC49 | SC27B

COc1nccnc1NS(=O)(=O)c1ccc(N)cc1
inactive: ICS | JCK | N140 | P93_24 | P94_40 | PAD | PC15 | PC26 | PC49 | SC27B

O=C(O)c1cc(=O)c2ccccc2o1
inactive: ICS | JCK | N140 | P93_24 | P94_40 | PAD | PC15 | PC26 | PC49 | SC27B

CN1CCCN=C1COC(=O)C(O)(c1ccccc1)C1CCCCC1 (stereo not given)
inactive: ICS | JCK | N140 | P93_24 | P94_40 | PAD | PC15 | PC26 | PC49 | SC27B

C[C@@H](N)C(=O)O
inactive: ICS | JCK | N140 | P93_24 | P94_40 | PAD | PC15 | PC26 | PC49 | SC27B

CCN(CC)S(=O)(=O)c1ccc(C(=O)O)cc1
inactive: ICS | JCK | N140 | P93_24 | P94_40 | PAD | PC15 | PC26 | PC49 | SC27B

NC(N)=NS(=O)(=O)c1ccc(N)cc1
inactive: ICS | JCK | N140 | P93_24 | P94_40 | PAD | PC15 | PC26 | PC49 | SC27B

NC(=O)[C@@H]1CSSCCC(=O)N[C@@H](CCCCN=C(N)N)C(=O)NCC(=O)N[C@@H](CC(=O)O)C(=O)N[C@@H](Cc2c[nH]c3ccccc23)C(=O)N2CCC[C@H]2C(=O)N1 ([Mpa][hArg]GDWPC-NH2; disulfide 1-7)
inactive: ICS | JCK | N140 | P93_24 | P94_40 | PAD | PC15 | PC26 | PC49 | SC27B

CCOC(=O)c1cccnc1
inactive: ICS | JCK | N140 | P93_24 | P94_40 | PAD | PC15 | PC26 | PC49 | SC27B

NS(=O)(=O)c1cc2c(cc1C(F)(F)F)NCNS2(=O)=O
inactive: ICS | JCK | N140 | P93_24 | P94_40 | PAD | PC15 | PC26 | PC49 | SC27B

C[C@@H]1CCC[C@H](C)N1
inactive: ICS | JCK | N140 | P93_24 | P94_40 | PAD | PC15 | PC26 | PC49 | SC27B

O=C(O)c1ccccc1C(=O)Nc1ccc(S(=O)(=O)Nc2nccs2)cc1
inactive: ICS | JCK | N140 | P93_24 | P94_40 | PAD | PC15 | PC26 | PC49 | SC27B

O=C1c2cccc(O)c2C(=O)c2c(O)cccc21
inactive: ICS | JCK | N140 | P93_24 | P94_40 | PAD | PC15 | PC26 | PC49 | SC27B

Cc1ccccc1N=Nc1ccc(N=Nc2c(O)ccc3ccccc23)c(C)c1
inactive: ICS | JCK | N140 | P93_24 | P94_40 | PAD | PC15 | PC26 | PC49 | SC27B

Nc1ccc(C(=O)Oc2ccccc2)c(O)c1
inactive: ICS | JCK | N140 | P93_24 | P94_40 | PAD | PC15 | PC26 | PC49 | SC27B

CCc1cccc(CC)c1NC(=O)CN(CC(=O)O)CC(=O)O
inactive: ICS | JCK | N140 | P93_24 | P94_40 | PAD | PC15 | PC26 | PC49 | SC27B

O=c1[nH]c2cc(C(F)(F)F)c(N3CCOCC3)cc2n(CP(=O)(O)O)c1=O
inactive: ICS | JCK | N140 | P93_24 | P94_40 | PAD | PC15 | PC26 | PC49 | SC27B

CC(=O)Nc1ccccc1
inactive: ICS | JCK | N140 | P93_24 | P94_40 | PAD | PC15 | PC26 | PC49 | SC27B

Cc1onc(-c2ccccc2)c1-c1ccc(S(N)(=O)=O)cc1
inactive: ICS | JCK | N140 | P93_24 | P94_40 | PAD | PC15 | PC26 | PC49 | SC27B

CCCOC(=O)c1ccc(N)cc1
inactive: ICS | JCK | N140 | P93_24 | P94_40 | PAD | PC15 | PC26 | PC49 | SC27B

CN/C(=C\[N+](=O)[O-])NCCSCc1csc(CN(C)C)n1
inactive: ICS | JCK | N140 | P93_24 | P94_40 | PAD | PC15 | PC26 | PC49 | SC27B

Cc1cc(NC(=O)C2=C(O)c3ccccc3S(=O)(=O)N2C)no1
inactive: ICS | JCK | N140 | P93_24 | P94_40 | PAD | PC15 | PC26 | PC49 | SC27B

O=C(Cn1ccnc1[N+](=O)[O-])NCCO
inactive: ICS | JCK | N140 | P93_24 | P94_40 | PAD | PC15 | PC26 | PC49 | SC27B

NS(=O)(=O)c1ccc(C(=O)O)cc1
inactive: ICS | JCK | N140 | P93_24 | P94_40 | PAD | PC15 | PC26 | PC49 | SC27B

c1ccc2[nH]ccc2c1
inactive: ICS | JCK | N140 | P93_24 | P94_40 | PAD | PC15 | PC26 | PC49 | SC27B

CN(C(=O)c1c(O)c2ccccc2n(C)c1=O)c1ccccc1
inactive: ICS | JCK | N140 | P93_24 | P94_40 | PAD | PC15 | PC26 | PC49 | SC27B

CC(=O)N[C@@H](Cc1ccc(O)cc1)C(=O)O
inactive: ICS | JCK | N140 | P93_24 | P94_40 | PAD | PC15 | PC26 | PC49 | SC27B

CC(=O)OCC(COC(C)=O)OC(C)=O
inactive: ICS | JCK | N140 | P93_24 | P94_40 | PAD | PC15 | PC26 | PC49 | SC27B

CCCCCCCC(=O)OCC(COC(=O)CCCCCCC)OC(=O)CCCCCCC
inactive: ICS | JCK | N140 | P93_24 | P94_40 | PAD | PC15 | PC26 | PC49 | SC27B

NCC1CCC(C(=O)Oc2ccc(CCC(=O)O)cc2)CC1 (stereo not given)
inactive: ICS | JCK | N140 | P93_24 | P94_40 | PAD | PC15 | PC26 | PC49 | SC27B

CNc1c2c(nn1C)CCCC2
inactive: ICS | JCK | N140 | P93_24 | P94_40 | PAD | PC15 | PC26 | PC49 | SC27B

CCCCCCCC(=O)OCC(O)CO (stereo not given)
inactive: ICS | JCK | N140 | P93_24 | P94_40 | PAD | PC15 | PC26 | PC49 | SC27B

NNC(=O)CP(=O)(c1ccccc1)c1ccccc1
inactive: ICS | JCK | N140 | P93_24 | P94_40 | PAD | PC15 | PC26 | PC49 | SC27B

Cc1cc(C)nc(NS(=O)(=O)c2ccc(N)cc2)n1
inactive: ICS | JCK | N140 | P93_24 | P94_40 | PAD | PC15 | PC26 | PC49 | SC27B

CC(=O)Nc1cccc(O)c1
inactive: ICS | JCK | N140 | P93_24 | P94_40 | PAD | PC15 | PC26 | PC49 | SC27B

CCOC(=O)[C@H](CCc1ccccc1)N[C@@H](C)C(=O)N1CCC[C@H]1C(=O)O
inactive: ICS | JCK | N140 | P93_24 | P94_40 | PAD | PC15 | PC26 | PC49 | SC27B

OCC(O)CS (stereo not given)
inactive: ICS | JCK | N140 | P93_24 | P94_40 | PAD | PC15 | PC26 | PC49 | SC27B

N[C@@H](Cc1ccc(O)cc1)C(=O)O
inactive: ICS | JCK | N140 | P93_24 | P94_40 | PAD | PC15 | PC26 | PC49 | SC27B

CC(C)c1cc2c(cc1S(=O)(=O)O)[C@@]1(C)CCC[C@@](C)(C(=O)O)[C@@H]1CC2
inactive: ICS | JCK | N140 | P93_24 | P94_40 | PAD | PC15 | PC26 | PC49 | SC27B

NNc1nnc(NN)c2ccccc12
inactive: ICS | JCK | N140 | P93_24 | P94_40 | PAD | PC15 | PC26 | PC49 | SC27B

CC(C)C[C@@H](N)C(=O)O
inactive: ICS | JCK | N140 | P93_24 | P94_40 | PAD | PC15 | PC26 | PC49 | SC27B

Cc1c(NC(=O)c2cccnc2)c(=O)n(-c2ccccc2)n1C
inactive: ICS | JCK | N140 | P93_24 | P94_40 | PAD | PC15 | PC26 | PC49 | SC27B

CCOc1ccc(C(=O)OCCN(CC)CC)cc1
inactive: ICS | JCK | N140 | P93_24 | P94_40 | PAD | PC15 | PC26 | PC49 | SC27B

Cc1ccc(S(=O)(=O)NC(=O)NC2CCCCC2)cc1
inactive: ICS | JCK | N140 | P93_24 | P94_40 | PAD | PC15 | PC26 | PC49 | SC27B

Nc1ccc(S(=O)(=O)c2ccc(N)cc2)cc1
inactive: ICS | JCK | N140 | P93_24 | P94_40 | PAD | PC15 | PC26 | PC49 | SC27B

NC(N)=NCCN1CCCCCCC1
inactive: ICS | JCK | N140 | P93_24 | P94_40 | PAD | PC15 | PC26 | PC49 | SC27B

CCS(=O)(=O)CCn1c([N+](=O)[O-])cnc1C
inactive: ICS | JCK | N140 | P93_24 | P94_40 | PAD | PC15 | PC26 | PC49 | SC27B

O=C(CCBr)N1CCN(C(=O)CCBr)CC1
inactive: ICS | JCK | N140 | P93_24 | P94_40 | PAD | PC15 | PC26 | PC49 | SC27B
